Among the data in PubChem BioAssay (NCI) are growth inhibition values, retold here.

This is part of a sample that, as a whole, favours compounds with a hit. Of some 79,000 tested, about 15% had one in any assay. A number with no mark means an inactive call. Calls of active or inactive are those of the source. No stated cut-off is given here; in the data, active means growth inhibition above about 70%; inactive means the rest. Where a SMILES comes first, the peptide text is derived from it.

A short description of assay [1]: NCI Yeast Anticancer Drug Screen. Data for the rad50 strain (AID 155).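 Further: 0% = growth of vehicle-only cultures of the same strain.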 The note with it: S. cerevisiae rad50 strain growth inhibition; at 50.0 µM; hits give high values. In short, it runs like this: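 Genetically altered yeast (DNA repair pathway); compound treatment; growth inhibition vs vehicle ctrl.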
A short description of assay [2]: NCI Yeast Anticancer Drug Screen. Data for the mec2-1 strain (AID 157). The conditions noted are these: S. cerevisiae mec2-1 strain, at 50.0 µM, hits give high values. In short, it runs like this:
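Growth inhibition is read against vehicle-treated controls after compound exposure of the mec2-1 yeast strain, which is defective in DNA damage repair or cell cycle control.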

Assay [3] is described as follows: NCI Yeast Anticancer Drug Screen. Data for the sgs1 mgt1 strain (AID 161).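 Further: 0% = growth of cultures given vehicle only.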 The conditions noted are these: S. cerevisiae sgs1 mgt1 strain, at 50.0 µM, hits give high values. In short, it runs like this:
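Growth of a repair-deficient yeast mutant was monitored after compound treatment and expressed as inhibition relative to vehicle-treated cultures.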

Assay [4] in a line: NCI Yeast Anticancer Drug Screen. Data for the cln2 rad14 strain (AID 165).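 Further: 0% = growth equal to vehicle treated cultures.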 The conditions noted are these: S. cerevisiae cln2 rad14 strain, at 50.0 µM, hits give high values. A digest of the protocol: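 Growth inhibition, relative to vehicle-treated controls, is the read-out. The test organism is a yeast strain with defined genetic alterations, cln2 rad14.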
Assay [5] is described as follows: NCI Yeast Anticancer Drug Screen. Data for the bub3 strain (AID 167). The conditions noted are these: S. cerevisiae bub3 mutant strain, at 50.0 µM, hits give high values. A digest of the protocol:
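Yeast carrying a defined mutation is treated with each compound, and growth is compared with that of vehicle-exposed cells to give inhibition.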

A short description of assay [6]: NCI Yeast Anticancer Drug Screen. Data for the mlh1 rad18 strain (AID 175). The note with it: S. cerevisiae mlh1 rad18 strain growth inhibition; at 50.0 µM; hits give high values. A digest of the protocol: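 Cells of a genetically altered yeast strain, deficient in DNA damage repair, were treated with compound. Their growth was then compared with that of vehicle-treated cultures to give inhibition.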

For `CC(=O)Oc1ccc(/C=C/c2ccccn2)cc1`, the growth inhibition was 6.6% in assay [1]; -1.75% in assay [2]; -1.5% in assay [3]; -55.1% in assay [4]; 3.75% in assay [5]; 15.3% in assay [6].
In the case of `O=C1N=C2SC(=S)NC(=S)N2NC12c1ccccc1-c1ccccc12`, the growth inhibition in assay [1] was 30.1%; in assay [2], -11.4%; in assay [3], 31%; in assay [4], 10.5%; in assay [5], 16.4%; in assay [6], 19.6%.
`O=C1C(Cl)C(c2ccc(O)cc2)N1n1cnc2ccccc2c1=O` (stereo unspecified): the growth inhibition was 56.6% in assay [1]; 37.9% in assay [2]; 59.4% in assay [3]; 31.9% in assay [4]; 32.8% in assay [5]; 36.6% in assay [6].
With `N#CC(c1ccc(N)cc1)c1ccc(F)cc1` (stereo unspecified), the growth inhibition in assay [1] was 15.6%; in assay [2] it was -16.8%; in assay [3] it was 22.2%; in assay [4], 27.2%; in assay [5], -0.6%; in assay [6] it was 26.2%.
In the case of `NC(Cc1c(F)c(F)c(F)c(F)c1F)C(=O)O` (stereo unspecified), the growth inhibition is -2.6% in assay [1]; 2.95% in assay [2]; 11.2% in assay [3]; -11.3% in assay [4]; -12.1% in assay [5]; -7.4% in assay [6].
Regarding `CCCCCC(CN(C)C)C(=O)CC(SCC)c1ccccc1` (stereo unspecified), the growth inhibition in assay [1] was 27.7%; in assay [2], 20.4%; in assay [3], 8.85%; in assay [4], 1.05%; in assay [5], 18.6%; in assay [6], 16.8%.
For the compound `O=C(O)C1Nc2ccccc2NC1=O` (stereo unspecified), the growth inhibition was 3.55% in assay [1]; -3.15% in assay [2]; -5.5% in assay [3]; -47% in assay [4]; -4.35% in assay [5]; 3.3% in assay [6].
As to `CCOC(=O)C(C)CC(=O)C(C)CC(=O)C(C)C` (stereo unspecified), the growth inhibition in assay [1] was -9.95%; in assay [2], 6.1%; in assay [3], -13.3%; in assay [4], -14.2%; in assay [5], -9.75%; in assay [6] it was -5.05%.
Consider `CC(C)C1CC[N-]CC1.CC(C)C1CC[N-]CC1.[Cl][Pt+2][Cl]`, for which the growth inhibition was 82.6% (active) in assay [1]; 48% in assay [2]; 86.3% (active) in assay [3]; 18.9% in assay [4]; 36.6% in assay [5]; 75.4% (active) in assay [6].
On to `CC1(CCl)Nc2ccccc2C(=O)N1c1ccccc1` (stereo unspecified), for which the growth inhibition in assay [1] was 6.65%; in assay [2] it was -6.2%; in assay [3], 16.4%; in assay [4], 4.2%; in assay [5], 28.4%; in assay [6], 8.5%.
`COC(=O)/C(C#N)=C/c1ccco1`: the growth inhibition in assay [1] was -34%; in assay [2], 6.65%; in assay [3], -14.2%; in assay [4] it was 2.5%; in assay [5] it was -2.05%; in assay [6], -21.6%.
On to `O=c1c2c(oc3cc(OCC4CO4)ccc13)CCC2` (stereo unspecified), for which the growth inhibition in assay [1] was -0.4%; in assay [2] it was -7.7%; in assay [3], -28.2%; in assay [4], -24.9%; in assay [5], -9.05%; in assay [6] it was -21.4%.
Take `CN1CCN(C(=O)NC2CCCCC2)CC1`: the growth inhibition in assay [1] is -2.1%; in assay [2], -10.9%; in assay [3], 3.35%; in assay [4], -44.4%; in assay [5], -8.4%; in assay [6], -7.6%.
In the case of `N#Cc1c2c(c(=O)n3c1[nH]c1ccccc13)CCCC2`, the growth inhibition was 16.2% in assay [1]; 5.35% in assay [2]; 19.8% in assay [3]; 7.95% in assay [4]; 18.4% in assay [5]; 18.5% in assay [6].
Consider `Cc1cc(=O)c2c(ccc3c(=O)cc(C)[nH]c32)[nH]1`, for which the growth inhibition in assay [1] was -56.8%; in assay [2], -21.2%; in assay [3], -14.3%; in assay [4], -52.2%; in assay [5], -3.1%; in assay [6], 3.25%.
For the compound `CC(=O)NNc1nc(C)c(C(=O)NNC(=O)C(=O)Nc2c(Cl)cc([N+](=O)[O-])cc2Cl)s1`, the growth inhibition is 41.2% in assay [1]; 22.9% in assay [2]; 45.7% in assay [3]; 29% in assay [4]; 42.7% in assay [5]; 18.9% in assay [6].
For `Cc1cc2c(=O)c3ccccc3[nH]c2c(C(N)=O)c1C`, the growth inhibition in assay [1] was 39.5%; in assay [2], 7.8%; in assay [3] it was 1.75%; in assay [4], -6.9%; in assay [5] it was -10.5%; in assay [6], 15.3%.
For `CC1CCCC(C)(c2ccccc2)/C1=N\Nc1ccc([N+](=O)[O-])cc1[N+](=O)[O-]` (stereo unspecified), the growth inhibition in assay [1] is 36.2%; in assay [2], 13.9%; in assay [3], 9.65%; in assay [4], 18%; in assay [5], 2.1%; in assay [6] it was 29.9%.
Consider `CC(C)=CCc1c(O)ccc2ccc(=O)oc12`, for which the growth inhibition was 21.6% in assay [1]; 20.1% in assay [2]; 10.2% in assay [3]; 17.9% in assay [4]; 7.3% in assay [5]; 29.4% in assay [6].
For `NC(Cc1ccccc1)C(=O)NCC(=O)NC(Cc1ccccc1)C(=O)NCC(=O)O` (stereo unspecified) (H-FGFG-OH; configuration not given here), the growth inhibition is -4.35% in assay [1]; -4.15% in assay [2]; -7.95% in assay [3]; -36.4% in assay [4]; -4.7% in assay [5]; 4.2% in assay [6].
For the compound `COc1ccccc1N1C(=O)/C(=N\OC(=O)c2c(-c3c(Cl)cccc3Cl)noc2C)SC1=S`, the growth inhibition in assay [1] is -13.9%; in assay [2] it was -26.6%; in assay [3] it was -19.5%; in assay [4], 11%; in assay [5], -34.8%; in assay [6], -0.2%.
